# Compound activity deposited in PubChem BioAssay by Sanford-Burnham Center for Chemical Genomics.
# PABP polyA inh: blocks human PABP binding to poly(A) RNA. AID 2014. hit rate 1% among 290,000. inhibition, % at 35 µM. fluorescence polarization;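 note: calls also rest on retests at 20 µM and on dose response follow-up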
# eIF4H inh: inhibitors of RNA binding by human eIF4H; Q15056; eIF4H fluorescence polarization binding assay; inhibition, % at 35 µM; hit rate 0.94% among 290,000;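 note: calls also rest on retests at 20 µM and on dose response follow-up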
# NRP1-CendR mod: NRP-1/CendR interaction modulation; inhibition, % at 25 µM; FAM-RPARPAR peptide binding to NRP-1, fluorescence polarization; hit rate 0.85% among 360,000;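 active = inhibition or corrected inhibition above about 18%, plus a signal ratio from 0.5 to 1.5, limit read from the data, passing the limit was not always enough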
# PABP1 MLLE inh: inhibitors of microRNA-mediated deadenylation, human PABP1 MLLE binding. P11940. inhibition, % at 20 µM. GST-MLLE / FITC-PAM2 fluorescence polarization. hit rate 0.36% among 360,000; in the data active = inhibition above about 35%, passing the limit was not always enough;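 note: plate controls were DMSO wells with GST-MLLE for no effect and wells lacking GST-MLLE protein for full effect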
# Numbers without * were called inactive; ? = inconclusive; nt = no result shown. Shown are actives, neighbours in structure and some others; about 2.1% of the full set was active somewhere. Unless noted, the rule behind the calls is not given here.
SMILES,PABP polyA inh,eIF4H inh,NRP1-CendR mod,PABP1 MLLE inh
Cc1ccc(C(=O)COC(=O)c2cc(Cl)ccc2O)cc1[N+](=O)[O-],9,1,45*,-3
C#CCOCCOCCOCCNc1nc(N2CCN(C(=O)CCCCCCCCCCNC(=O)[C@H](CO)n3cc(CCCSC)nn3)CC2)nc(N2CCN(C(=O)CCCCCCCCCCNC(=O)[C@H](CCCCN)n3cc(CCO)nn3)CC2)n1,nt,nt,10,16
Cc1cc2cc(CNC(=O)Cc3ccc([N+](=O)[O-])cc3)ccc2n1C,16,47,30*,40*
CCOC(=O)N1CCN(C(=O)c2ccccc2NC(=O)COc2ccccc2)CC1,-13,-7,4,9
O=C(/C=C/c1cccc([N+](=O)[O-])c1)NC(=S)Nc1ccc(CN2CCOCC2)cc1,4,-7,2,40*
COC(=O)C1CCN(C(=O)C2CCC(=O)N(CCc3cccc(F)c3)C2)CC1 (stereo not drawn),0,-12,8,5
CC(C)NC(=O)Nc1ccc2c(c1)C(=O)N([C@H](C)CO)C[C@H](C)[C@@H](CN(C)S(=O)(=O)c1cccs1)O2,nt,nt,25*,7
Cc1ccccc1Nc1nc(N)nc(COC(=O)CCS(=O)(=O)c2ccccc2)n1,-8,6,0,15
C=CCc1c(C)nc(SCc2ccccc2)[nH]c1=O,11,5,2,-3
CC(O)C(NC=C1C(=O)OC(C)(C)OC1=O)C(=O)O (stereo not drawn),-2,-3,29*,-4
CCC(C)NC(=O)c1cc(-c2ccc3c(c2)OCO3)on1 (stereo not drawn),2,0,-4,2
CCOc1ccc(NC(=O)C2CC3CCC2C3)cc1 (stereo not drawn),nt,nt,28*,5
Cc1c(Cl)cccc1NC(=S)NNc1ncc(C(F)(F)F)cc1Cl,-1,12,-1,36*
Cc1ccc(C(O)CN2C3=NCCN3c3ccccc32)cc1 (stereo not drawn),-4,-2,56*,-11
Cc1ccccc1NC(=O)CSc1ccc(-c2ccco2)nn1,0.3*,?,-13,16
CCCn1nc(C(=O)Nc2ccc(S(=O)(=O)Nc3nccs3)cc2)c2ccccc2c1=O,75*,58*,-1,-39
Oc1c(Cl)cc(Cl)cc1/C=N/Nc1ncc(Br)cn1,43,3,38*,-4
Cc1nc2ccccc2c(=O)n1/N=C/c1c(O)ccc2oc3c(c12)CCCC3,63*,22*,-4,-4
CS(=O)(=O)c1ccc(C(=O)N2CCN(S(=O)(=O)c3ccc(C4CCCCC4)cc3)CC2)cc1,nt,nt,3,-29
CCCN(CC(=O)Nc1ccccc1C)C(=O)c1ccc(COc2ccccc2)cc1,-8,-1,-1,1
Nn1c(Nc2ccccc2)nc2sc3c(c2c1=O)CCC3,5,6,4,23
C=CCn1c(NC(=O)c2ccc(Br)o2)c(S(=O)(=O)c2ccccc2)c2nc3ccccc3nc21,55*,?,-66,-43
COc1ccc(N2CC(C(=O)NNC(=O)c3ccc(Br)cc3)CC2=O)c(OC)c1 (stereo not drawn),nt,nt,-1,-17
c1cc2c(cc1Cn1cnnn1)OCO2,4,12,22*,-4
CCCCOc1ccc(/C=c2\sc3ncnn3c2=O)cc1,1,-1,20*,4
SMILES,PABP polyA inh,eIF4H inh,NRP1-CendR mod,PABP1 MLLE inh
Cc1cc(NC(=O)CSc2nc(C)c(C)c(=O)[nH]2)no1,nt,nt,6,2
C#CCNC(=O)C1=C[C@H](C2CCCCC2)C[C@H](OCc2ccc(CO)cc2)O1,-8,-2,-9,-9
C/C=C/c1ccc(OCCn2nnc3ccccc32)c(OC)c1,3,8,2,0
CC(C)CCOc1ccc(C(CC(N)=O)C(=O)O)cc1 (stereo not drawn),-11,-8,2,3
Cc1ccc(SC(CC(=O)c2ccc(F)cc2)C(=O)O)cc1 (stereo not drawn),-2,-3,5,32
O=C(NCc1cccc(Cl)c1)c1cccc2c(-c3cccnc3)coc12,nt,nt,-2,16
O=C1N2CCSC2=NC1(Nc1ccccn1)C(F)(F)F (stereo not drawn),-6,-6,5,29
COc1ccc(NC(=S)NC(=O)c2ccccc2)cn1,3,7,-2,42*
Cc1oc(-c2ccc(Cl)cc2)cc1-c1nn2c(-c3ccoc3C)nnc2s1,59*,85*,-3,-18
CCc1nnc(NS(=O)(=O)c2ccc(NC(=S)NC(=O)c3ccc(F)cc3)cc2)s1,119,0.6*,-27,28
Cc1cc(=O)oc2c(C)c(OCC(=O)c3ccccc3)ccc12,3,3,1,-5
